Sampled rows, rich in hits. Any-hit rate of the full collection: about 1.7%.
PTHR1 agonist: qHTS for PTHR1 Agonists: Primary Screen; AID 743266, 2014; HEK293 GP2 PTHR1 cells, GloSensor cAMP luminescence, 1 h; 410,000 compounds, 0.075% hits; Parathyroid hormone/parathyroid hormone-related peptide receptor (Homo sapiens), Q03431; Potency, µM (top dose mostly 115 µM), inactives show at the highest dose activation, most hits filed as activators; also: nearly all actives have a fitted effect of over 55% in size
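HEK-293-derived GP2 cells expressing PTHR1 and a GloSensor cAMP reporter, 3,000/well, plated overnight, given luciferin plus IBMX (each 0.5 mM as added) for 1 h at 37 °C, then compound for 1 h at 37 °C. Luminescence was read after 15 min at room temperature.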
GLP-1R agonist: qHTS of GLP-1 Receptor Agonists; HEK293 GLP-1R CRE-luciferase, luminescence, 4-6 h; cells express a hypersensitive GLP-1R form; 380,000 compounds, 0.007% hits; Potency, µM (doses to about 45.6 µM), for inactives: at the top dose activation, usual class: activators; also: % of control where 0% means no effect
Target sequence (P43220 whole entry, looked up): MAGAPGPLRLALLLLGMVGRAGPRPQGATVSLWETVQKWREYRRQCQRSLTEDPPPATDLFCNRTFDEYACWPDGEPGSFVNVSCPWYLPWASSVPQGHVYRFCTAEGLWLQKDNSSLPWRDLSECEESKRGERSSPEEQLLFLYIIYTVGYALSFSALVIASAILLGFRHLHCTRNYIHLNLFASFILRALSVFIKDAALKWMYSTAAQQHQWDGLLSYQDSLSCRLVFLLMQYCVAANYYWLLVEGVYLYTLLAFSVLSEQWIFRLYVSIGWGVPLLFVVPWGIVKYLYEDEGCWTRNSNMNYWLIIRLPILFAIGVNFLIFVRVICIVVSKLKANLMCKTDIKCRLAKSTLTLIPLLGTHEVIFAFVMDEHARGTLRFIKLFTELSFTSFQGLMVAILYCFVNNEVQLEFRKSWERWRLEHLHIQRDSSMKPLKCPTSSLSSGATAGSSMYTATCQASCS
HEK293 tox: qHTS of GLP-1 Receptor Inverse Agonists: Cytotox Screen; HEK293 cAMP-luciferase reporter cells, luminescence, 24 h; Potency, µM (top dose mostly 38.3 µM), inactives show at the highest dose activity change, negative = inhibition, usual class: inhibitors; 410,000 compounds, 0.13% hits;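 also: loss of luciferase light is scored as toxicity; % is scaled to controls: 0 for no effect and ±100 for the full control effect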
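Luminescence readout: signal drop marks cytotoxicity. Plated cells grew 12 h at 37 °C, 5% CO2, received 23 nL compound for 24 h, then got luciferase reagent, read after 12 min at RT.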
GLP-1R inv ag: qHTS of GLP-1 Receptor Inverse Agonists (Inhibition Mode). 410,000 compounds, 1.6% hits. Potency, µM (doses to about 38.3 µM), for the others: top-dose activity change, negative = inhibition, hits mostly inhibitors. HEK293 GLP-1R CRE-luciferase, luminescence, 24 h; GLP-1R form is constitutively active; also: % is scaled to controls: 0 for no effect and ±100 for the full control effect; nearly all actives have a fitted effect of over 55% in size
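Using stably transfected HEK293 (constitutively active GLP-1R, cAMP-luciferase reporter), compounds were incubated 24 hr and luciferase measured by luminescence.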
Active calls of the source: *; i = inactive; ? = inconclusive; nt = no result given; [ ] = dose if it differs, or a comment. Calls follow the shape of the dose curve; as a rule, active = well fitted curve in the direction sought with a large enough effect; inconclusive = small, poorly fitted or top-dose-only effect, or another doubt; inactive = no such curve, though single readings can be large; an effect the other way counts as inactive or inconclusive. Potency is read from the fitted curve at half-maximal effect.

SMILES	PTHR1 agonist	GLP-1R agonist	HEK293 tox	GLP-1R inv ag
COc1ccccc1NC(=O)c1cc2n(n1)C(C(F)(F)F)CC(c1ccc3c(c1)OCO3)N2 (centres undefined)	-2.5%[57.5 µM]	-21.4%	-8.7%	2µM*
CCc1ccc(NC(=O)N(Cc2ccc(C)cc2)Cc2cccn2-c2nnc(N3CCCC3=O)s2)cc1	23.8%	nt	0.8%	?
COc1ccc(/C=C\c2onc(C)c2S(=O)(=O)N2CCC(C(=O)Nc3cccc(OC)c3)CC2)cc1	-73.8%	nt	8.5%	?
COc1cccc(NC(=O)c2ccc(-c3nc(COc4ccccc4)c(C)o3)cc2)c1	-92.8%	nt	-10.1%	-7.0%
CN(C)C=NC(=O)c1[nH]c2ccc(Cl)cc2c1-c1ccccc1	i	17.7%	?	11.2µM*
O=C(CSc1nccn1-c1ccc(F)cc1)Nc1ccc(OC(F)(F)F)cc1	-35.6%	nt	-11.2%	?
Cc1ccc(-c2noc(CN(C(=O)CCCN3C(=O)c4ccccc4C3=O)C(C)C)n2)cc1	-11.0%	-3.9%	4.5%	?
CCN(Cc1nc(-c2ccc(Cl)cc2)no1)CC1CCCO1 (centres undefined)	-20.0%	4.5%	21.3%	1.26µM*
COc1ccc(C(=O)Nc2ccncc2)cc1OC	-20.0%[57.5 µM]	12.1%	9.2%	158.5%
CO/N=C\CC(=O)Nc1ccc(Cl)c(Cl)c1	-14.1%	4.6%	-19.0%	3.16µM*
Cc1nn(-c2ccc(N3CCCCC3)nn2)c(C)c1CCC(=O)NCc1ccc(Cl)cc1	-87.8%	nt	0.3%	9.6%
O=C(CCCCn1c(=O)[nH]c2ccccc2c1=O)N1CCN(c2cccc(C(F)(F)F)c2)CC1	-34.2%	-10.5%	?	10µM*
CCCCC1CCC(C(=O)N2CC(=O)Nc3ccc(C)cc3C2c2ccc(F)cc2)CC1 (centres undefined)	-13.2%	nt	-17.3%	?
C/C(=N\N=C(N)N)c1ccc(Cl)c(Cl)c1	-2.5%	-2.2%	?	8.91µM*
CC(C)(C)OC(=O)N(CCc1ccccc1)Cc1ccccc1OCc1cccc(NC(=O)C2CCCC2)c1	7.0%	-3.4%	3.8%	2.82µM*
COc1ccc(NC(=O)c2c(NCc3ccc(C)o3)sc3c2CCCCC3)c(OC)c1	i	nt	-20.2%	?
Cc1ccc(NC(=S)NC(=O)C2CC2)cc1Cl	-14.8%	-5.6%	?	10µM*
Cc1ccc(Cl)cc1N1CCN(C(=O)c2ccc(CS(=O)Cc3ccc(Cl)cc3)o2)CC1 (centres undefined)	-27.0%	-5.0%	-16.6%	8.91µM*
Cc1noc(C)c1S(=O)(=O)N1CCCC(C(=O)Nc2ccc(C(C)C)cc2)C1 (centres undefined)	?	-1.4%	-14.4%	-10.6%
Cc1cccc(NC(=O)CSc2nnc(-c3cc(C)n(-c4ccccc4)c3C)o2)c1C	-7.5%[57.5 µM]	1.8%	-7.0%	?
COc1ccc(NC(=O)Cn2c(SCc3cccc(Cl)c3)nc3ccncc32)c(OC)c1OC	-52.2%	nt	-1.9%	5.7%
CCCNC1=C(N(C(C)=O)c2cccc(F)c2)C(=O)c2ccccc2C1=O	i	-39.6%	?	8.91µM*
COc1cccc(CN(C)CC(=O)Nc2cc(S(=O)(=O)N3CCCC3)ccc2Cl)c1OC	-42.5%	0.2%	3.5%	7.94µM*
COc1cc(C(=O)NC2CC(=O)N(c3cccc(F)c3)C2)cc(OC)c1OC (centres undefined)	i	nt	-4.5%	4.6%
O=C(NCC(c1cccs1)S(=O)(=O)c1cccs1)c1ccccc1 (centres undefined)	i	nt	-9.4%	-8.6%
SMILES	PTHR1 agonist	GLP-1R agonist	HEK293 tox	GLP-1R inv ag
O=C1C2C3C=CC(C3)C2C(=O)N1c1ccc(N2CCN(c3ccccn3)CC2)c([N+](=O)[O-])c1 (centres undefined)	-30.3%	5.6%	-48.8%	2.82µM*
O=C(NCc1ccccc1)c1cccc(NC(=O)c2ccccc2)c1	-12.8%	-2.8%	-27.1%	8.91µM*
C/C(=N\O)c1ccc(OCC(=O)N2CCCCC2)cc1	nt	6.4%	nt	nt
O=C(c1cccs1)c1cn(CCOc2ccc(F)cc2)c2ccccc12	-1.3%	nt	0.1%	11.2µM*
Cc1ccc2[nH]c3c(c2c1)CCCC3NCCO (centres undefined)	-20.6%	-4.1%	-3.6%	10µM*
CCN(CC)CCn1c(-c2ccccc2)csc1=Nc1ccccc1	i	nt	?	?
C[C@@H](NC(=O)CN(c1ccccc1)S(=O)(=O)N(C)C)c1ccccc1	i	-1.9%	0.0%	-18.3%
CCOc1ccccc1N=NC1C(=O)N(C(N)=S)N=C1C (centres undefined)	-8.5%	-1.8%	?	0.891µM*
COc1ccc(C2=Nn3c(nnc3-c3ccncc3)SC2)cc1OC	i	?	4.3%	0.0%
COc1ccc(-c2ccc3[nH]c4c(c3c2)CCN2C[C@@H]([C@H](C)O)[C@@H](N(C)C(=O)Nc3cc(Cl)cc(Cl)c3)C[C@@H]42)cc1	-1.8%	-4.9%	7.6%	?
CN(C)CCN1C(=O)c2cccc3cc([N+](=O)[O-])cc(c23)C1=O	i	-18.9%	?	1.78µM*
O=C1[C@H]2[C@@H](c3ccccc3)N[C@]3(CCCN(Cc4ccc(F)cc4)C3=O)[C@H]2C(=O)N1Cc1ccccc1	-5.0%	-1.4%	-5.7%	-22.9%
CCCCCC[C@@H](CCC)C(=O)O	nt	-0.7%	nt	nt
COc1ccc(S(=O)(=O)c2c(C(=O)c3ccc(C)c(C)c3)cnc3ccc(F)cc23)cc1	i	nt	-21.8%	?
CCc1nnc(SCc2cc(C)ccc2C)c2cc3sc(C)cc3n12	-71.7%	nt	8.9%	?
O=C(Nc1ccccc1Cc1ccccc1)c1oc2ccccc2c1COc1ccccc1	-28.7%	-4.6%	77.9%	4.47µM*
CCCOc1ccc(CCc2n[nH]c(=S)n2Cc2ccccc2)cc1	-12.2%[57.5 µM]	0.7%	-2.0%	8.91µM*
COc1ccc(-c2cc3ccccc3n2CC(O)CN2CCCCC2)cc1 (centres undefined)	?	0.4%	0.0%	-4.7%
CCc1ccccc1NC(=O)N1CCN(c2cc(-c3noc(C)n3)ccc2C)CC1	-22.8%	2.4%	0.2%	2.1%
Cc1ccc(-n2cc(C(=O)OCc3ccc(Cl)cc3)c3ccccc3c2=O)cc1	-6.0%	nt	3.3%	-11.1%
CCC1CCCCN1C(=O)CSc1nnc(-c2c[nH]c3ccccc23)o1 (centres undefined)	i	5.0%	-25.7%	11.2µM*
CC(c1cccs1)N(C)Cc1nc(CCc2ccccc2)no1 (centres undefined)	-22.0%	-1.8%	16.6%	10µM*
O=C(c1ccccc1)N1N=C(c2ccccc2)CC1c1ccccc1O (centres undefined)	-4.4%	7.2%	-29.2%	11.2µM*
O=C(CSc1nnc(-c2ccco2)n1Cc1ccccc1)OC1CCCCC1	-20.5%	1.5%	-20.3%	10µM*

Screens deposited in PubChem by National Center for Advancing Translational Sciences (NCATS).
